PubChem BioAssay (NCI)
This is part of a sample that, as a whole, favours compounds with a hit. Of some 79,000 tested, about 15% had one in any assay. Values without a mark were called inactive. The source made the active and inactive calls. Cut-off read from the data, not from the text of the source: active = growth inhibition above about 70%; inactive = the rest.

How the values were obtained:
[1] = NCI Yeast Anticancer Drug Screen. Data for the rad52 strain (AID 147);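 note: 0% = growth of vehicle-treated control cultures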; conditions: S. cerevisiae rad52 mutant growth inhibition, hits give high values
How it was run: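 Genetically altered yeast (DNA damage repair defect) treated with compound; inhibition calculated relative to vehicle.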

[2] = NCI Yeast Anticancer Drug Screen. Data for the wt1 strain (AID 149);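 note: 0% = growth of vehicle-treated wt1 cultures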; conditions: S. cerevisiae wt1 strain (SPY 50644) growth inhibition, hits give high values
How it was run: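 The wt1 strain was treated with compounds, and growth was compared with vehicle-treated cultures to give inhibition.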

[3] = NCI Yeast Anticancer Drug Screen. Data for the rad50EPP+ strain (AID 151);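 note: 0% = growth of vehicle-treated control cultures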; conditions: S. cerevisiae rad50 mutant strain, hits give high values
How it was run: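 Strain rad50EPP+; compound exposure; % growth inhibition vs vehicle.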

[4] = NCI Yeast Anticancer Drug Screen. Data for the mgt1 strain (AID 153); conditions: S. cerevisiae mgt1 mutant growth inhibition, hits give high values
How it was run: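 Read-out: yeast growth inhibition vs vehicle control. Strain mgt1, drawn from a panel altered in DNA damage repair or cell cycle control.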

[5] = NCI Yeast Anticancer Drug Screen. Data for the rad50 strain (AID 155);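 note: 0% = growth of vehicle-only cultures of the same strain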; conditions: S. cerevisiae rad50 strain growth inhibition, hits give high values
How it was run: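 Cells are treated with compound, grown, and their growth is then scored against vehicle-only cultures of the same repair-deficient yeast strain.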

[6] = NCI Yeast Anticancer Drug Screen. Data for the mec2-1 strain (AID 157); conditions: S. cerevisiae mec2-1 strain, hits give high values
How it was run: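 Cells of the genetically defined mec2-1 yeast strain are incubated with test compound. Inhibition of growth is calculated against vehicle-treated controls.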

[7] = NCI Yeast Anticancer Drug Screen. Data for the rad14 strain (AID 159);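 note: 0% = growth of vehicle-treated control cultures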; conditions: S. cerevisiae rad14 strain growth inhibition, hits give high values
How it was run: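 Readout: yeast growth inhibition, referenced to vehicle-only cultures. Strain bears a defined alteration in DNA damage repair.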

[8] = NCI Yeast Anticancer Drug Screen. Data for the sgs1 mgt1 strain (AID 161);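 note: 0% = growth of cultures given vehicle only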; conditions: S. cerevisiae sgs1 mgt1 strain, hits give high values
How it was run: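 Genetically altered yeast, compound exposure, growth inhibition relative to vehicle.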

[9] = NCI Yeast Anticancer Drug Screen. Data for the CLN2oe strain (AID 163);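 note: 0% = growth of vehicle-only control cultures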; conditions: S. cerevisiae CLN2oe strain, hits give high values
How it was run: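 Strain altered in cell-cycle control, incubated with compound; growth compared to solvent-treated controls.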

[10] = NCI Yeast Anticancer Drug Screen. Data for the cln2 rad14 strain (AID 165);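 note: 0% = growth equal to vehicle treated cultures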; conditions: S. cerevisiae cln2 rad14 strain, hits give high values
How it was run: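 The screen exposed genetically defined yeast (cln2 rad14) to test compounds and scored growth inhibition relative to vehicle-treated controls.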

[11] = NCI Yeast Anticancer Drug Screen. Data for the bub3 strain (AID 167); conditions: S. cerevisiae bub3 mutant strain, hits give high values
How it was run: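 Part of a panel of yeast mutants defective in DNA damage repair or cell cycle regulation. Each strain is grown with compound, and inhibition is calculated relative to solvent-treated cultures.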

[12] = NCI Yeast Anticancer Drug Screen. Data for the wt2 strain (AID 169);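 note: 0% = growth of vehicle-treated yeast cultures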; conditions: S. cerevisiae wt2 strain growth inhibition, hits give high values
How it was run: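 Steps: yeast strain treated with compound; growth recorded; inhibition calculated relative to cultures given vehicle alone.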

[13] = NCI Yeast Anticancer Drug Screen. Data for the mlh1 strain (AID 171);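 note: 0% = growth of vehicle-treated control cultures of the same strain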; conditions: S. cerevisiae mlh1 strain growth inhibition, hits give high values
How it was run: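 Yeast screen: mutant strain plus compound, growth scored against vehicle control wells.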

[14] = NCI Yeast Anticancer Drug Screen. Data for the sgs1 strain (AID 173);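 note: 0% = growth of vehicle-only control cultures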; conditions: S. cerevisiae sgs1 mutant, hits give high values
How it was run: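 Inhibition of yeast growth served as the measure. The mutant strain was treated with each compound, and growth was normalised to cultures receiving vehicle alone.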

[15] = NCI Yeast Anticancer Drug Screen. Data for the mlh1 rad18 strain (AID 175); conditions: S. cerevisiae mlh1 rad18 strain growth inhibition, hits give high values
How it was run: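 Compound-treated yeast growth, normalised to vehicle controls. Strain bears defined DNA repair mutations.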

[16] = NCI Yeast Anticancer Drug Screen. Data for the rad18 strain (AID 177); conditions: S. cerevisiae rad18 mutant growth inhibition, hits give high values
How it was run: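 Inhibition values reflect reduced yeast growth compared with vehicle-treated controls, using a strain engineered with a DNA damage repair defect.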

[17] = at 5.0 µM (retest, dose inferred, filed as 0.5)
[18] = at 50.0 µM (retest, dose inferred, filed as 5.0)

## Nc1ccc(Cl)cc1C(=O)c1ccccc1
[1]; at 1.2 µM
  growth inhibition: -15%
[1]; at 3.7 µM
  growth inhibition: -16%
[1]; at 11.0 µM
  growth inhibition: -15%
[1]; at 33.0 µM
  growth inhibition: 46%
[1]; at 100.0 µM
  growth inhibition: 97% (active)
[2]; at 1.2 µM
  growth inhibition: -20%
[2]; at 3.7 µM
  growth inhibition: -10%
[2]; at 11.0 µM
  growth inhibition: -10%
[2]; at 33.0 µM
  growth inhibition: 39%
[2]; at 100.0 µM
  growth inhibition: 98% (active)
[3]; at 1.2 µM
  growth inhibition: -7%
[3]; at 3.7 µM
  growth inhibition: -2%
[3]; at 11.0 µM
  growth inhibition: 4%
[3]; at 33.0 µM
  growth inhibition: 44%
[3]; at 100.0 µM
  growth inhibition: 90% (active)
[4]; at 1.2 µM
  growth inhibition: -28%
[4]; at 3.7 µM
  growth inhibition: -42%
[4]; at 11.0 µM
  growth inhibition: -43%
[4]; at 33.0 µM
  growth inhibition: 3%
[4]; at 100.0 µM
  growth inhibition: 97% (active)
[5]; at 1.2 µM
  growth inhibition: -17%
[5]; at 3.7 µM
  growth inhibition: -19%
[5]; [17]
  growth inhibition: 48%
[5]; at 11.0 µM
  growth inhibition: -4%
[5]; at 33.0 µM
  growth inhibition: 57%
[5]; [18]
  growth inhibition: 82% (active)
[5]; at 50.0 µM
  growth inhibition: 91% (active)
[5]; at 100.0 µM
  growth inhibition: 97% (active)
[6]; at 1.2 µM
  growth inhibition: -38%
[6]; at 3.7 µM
  growth inhibition: -33%
[6]; [17]
  growth inhibition: 54%
[6]; at 11.0 µM
  growth inhibition: -18%
[6]; at 33.0 µM
  growth inhibition: 0%
[6]; [18]
  growth inhibition: 86% (active)
[6]; at 50.0 µM
  growth inhibition: 72.2% (active)
[6]; at 100.0 µM
  growth inhibition: 97% (active)
[7]; at 1.2 µM
  growth inhibition: -25%
[7]; at 3.7 µM
  growth inhibition: -23%
[7]; at 11.0 µM
  growth inhibition: -15%
[7]; at 33.0 µM
  growth inhibition: 46%
[7]; at 100.0 µM
  growth inhibition: 97% (active)
[8]; [17]
  growth inhibition: -19%
[8]; [18]
  growth inhibition: 98% (active)
[8]; at 50.0 µM
  growth inhibition: 90.7% (active)
[9]; at 1.2 µM
  growth inhibition: 5%
[9]; at 3.7 µM
  growth inhibition: -5%
[9]; at 11.0 µM
  growth inhibition: 5%
[9]; at 33.0 µM
  growth inhibition: 20%
[9]; at 100.0 µM
  growth inhibition: 97% (active)
[10]; [17]
  growth inhibition: 57%
[10]; [18]
  growth inhibition: 96% (active)
[10]; at 50.0 µM
  growth inhibition: 71.4% (active)
[11]; at 1.2 µM
  growth inhibition: -35%
[11]; at 3.7 µM
  growth inhibition: -40%
[11]; [17]
  growth inhibition: -6%
[11]; at 11.0 µM
  growth inhibition: -52%
[11]; at 33.0 µM
  growth inhibition: -23%
[11]; [18]
  growth inhibition: 96% (active)
[11]; at 50.0 µM
  growth inhibition: 88.1% (active)
[11]; at 100.0 µM
  growth inhibition: 96% (active)
[12]; at 1.2 µM
  growth inhibition: -2%
[12]; at 3.7 µM
  growth inhibition: -5%
[12]; at 11.0 µM
  growth inhibition: -6%
[12]; at 33.0 µM
  growth inhibition: 21%
[12]; at 100.0 µM
  growth inhibition: 97% (active)
[13]; at 1.2 µM
  growth inhibition: -23%
[13]; at 3.7 µM
  growth inhibition: -33%
[13]; at 11.0 µM
  growth inhibition: -31%
[13]; at 33.0 µM
  growth inhibition: 22%
[13]; at 100.0 µM
  growth inhibition: 97% (active)
[14]; at 1.2 µM
  growth inhibition: -7%
[14]; at 3.7 µM
  growth inhibition: 1%
[14]; at 11.0 µM
  growth inhibition: 7%
[14]; at 33.0 µM
  growth inhibition: 63%
[14]; at 100.0 µM
  growth inhibition: 98% (active)
[15]; [17]
  growth inhibition: 39%
[15]; [18]
  growth inhibition: 81% (active)
[15]; at 50.0 µM
  growth inhibition: 88.4% (active)

## CC(=O)O/C(=C1\C[C@H]2[C@@H]3CC=C4C[C@@H](OC(C)=O)CC[C@]4(C)[C@H]3CC[C@]2(C)C1=O)C(F)(F)F
[1]; at 1.2 µM
  growth inhibition: -2%
[1]; at 3.7 µM
  growth inhibition: -1%
[1]; at 11.0 µM
  growth inhibition: -5%
[1]; at 33.0 µM
  growth inhibition: -3%
[1]; at 100.0 µM
  growth inhibition: 0%
[2]; at 1.2 µM
  growth inhibition: -1%
[2]; at 3.7 µM
  growth inhibition: 1%
[2]; at 11.0 µM
  growth inhibition: 2%
[2]; at 33.0 µM
  growth inhibition: 0%
[2]; at 100.0 µM
  growth inhibition: 4%
[3]; at 1.2 µM
  growth inhibition: 1%
[3]; at 3.7 µM
  growth inhibition: 6%
[3]; at 11.0 µM
  growth inhibition: 5%
[3]; at 33.0 µM
  growth inhibition: 3%
[3]; at 100.0 µM
  growth inhibition: 1%
[4]; at 1.2 µM
  growth inhibition: 1%
[4]; at 3.7 µM
  growth inhibition: 0%
[4]; at 11.0 µM
  growth inhibition: 1%
[4]; at 33.0 µM
  growth inhibition: 1%
[4]; at 100.0 µM
  growth inhibition: 3%
[5]; at 1.2 µM
  growth inhibition: 3%
[5]; at 3.7 µM
  growth inhibition: -1%
[5]; [17]
  growth inhibition: 18%
[5]; at 11.0 µM
  growth inhibition: 7%
[5]; at 33.0 µM
  growth inhibition: 2%
[5]; [18]
  growth inhibition: 18%
[5]; at 50.0 µM
  growth inhibition: 76.1% (active)
[5]; at 100.0 µM
  growth inhibition: 0%
[6]; at 1.2 µM
  growth inhibition: 2%
[6]; at 3.7 µM
  growth inhibition: 4%
[6]; [17]
  growth inhibition: 19%
[6]; at 11.0 µM
  growth inhibition: 4%
[6]; at 33.0 µM
  growth inhibition: 5%
[6]; [18]
  growth inhibition: 3%
[6]; at 50.0 µM
  growth inhibition: 80.5% (active)
[6]; at 100.0 µM
  growth inhibition: 14%
[7]; at 1.2 µM
  growth inhibition: 1%
[7]; at 3.7 µM
  growth inhibition: -4%
[7]; at 11.0 µM
  growth inhibition: 0%
[7]; at 33.0 µM
  growth inhibition: -7%
[7]; at 100.0 µM
  growth inhibition: 22%
[8]; [17]
  growth inhibition: 2%
[8]; [18]
  growth inhibition: 18%
[8]; at 50.0 µM
  growth inhibition: 77.8% (active)
[9]; at 1.2 µM
  growth inhibition: -140%
[9]; at 3.7 µM
  growth inhibition: 4%
[9]; at 11.0 µM
  growth inhibition: 2%
[9]; at 33.0 µM
  growth inhibition: 1%
[9]; at 100.0 µM
  growth inhibition: 6%
[10]; [17]
  growth inhibition: 37%
[10]; [18]
  growth inhibition: -1%
[10]; at 50.0 µM
  growth inhibition: 94% (active)
[11]; at 1.2 µM
  growth inhibition: -1%
[11]; at 3.7 µM
  growth inhibition: 1%
[11]; [17]
  growth inhibition: -10%
[11]; at 11.0 µM
  growth inhibition: 10%
[11]; at 33.0 µM
  growth inhibition: 3%
[11]; [18]
  growth inhibition: 13%
[11]; at 50.0 µM
  growth inhibition: 61.7%
[11]; at 100.0 µM
  growth inhibition: 6%
[12]; at 1.2 µM
  growth inhibition: -1%
[12]; at 3.7 µM
  growth inhibition: 0%
[12]; at 11.0 µM
  growth inhibition: -2%
[12]; at 33.0 µM
  growth inhibition: -1%
[12]; at 100.0 µM
  growth inhibition: 2%
[13]; at 1.2 µM
  growth inhibition: 4%
[13]; at 3.7 µM
  growth inhibition: 4%
[13]; at 11.0 µM
  growth inhibition: 3%
[13]; at 33.0 µM
  growth inhibition: -20%
[13]; at 100.0 µM
  growth inhibition: 11%
[14]; at 1.2 µM
  growth inhibition: 2%
[14]; at 3.7 µM
  growth inhibition: 3%
[14]; at 11.0 µM
  growth inhibition: 4%
[14]; at 33.0 µM
  growth inhibition: 3%
[14]; at 100.0 µM
  growth inhibition: 2%
[15]; [17]
  growth inhibition: 9%
[15]; [18]
  growth inhibition: 9%
[15]; at 50.0 µM
  growth inhibition: 63.5%
[16]; at 1.2 µM
  growth inhibition: -4%
[16]; at 3.7 µM
  growth inhibition: -3%
[16]; at 11.0 µM
  growth inhibition: 3%
[16]; at 33.0 µM
  growth inhibition: -3%
[16]; at 100.0 µM
  growth inhibition: -6%
